Measured values from PubChem BioAssay AID1220 (Sanford-Burnham Center for Chemical Genomics, 2008).
Hit rate of the full screen: of about 190,000 compounds, about 1,300 (0.68%) were called active. Only a selection was taken, and actives are over-represented in it overall. Unmarked numbers belong to inactive results. No stated cut-off is given here; in the data, active means inhibition above about 50%; inactive means the rest.

target: Mannose-6-phosphate isomerase (Homo sapiens) (UniProt P34949); assay: MPI inhibition at elevated mannose 6-phosphate – biochemical, fluorescence intensity, high mannose 6-phosphate, primary screen (AID 1220); settings: recombinant PMI enzyme, coupled fluorescence intensity; at 20 µM; stronger effect = higher value
Sequence (P34949 whole entry, looked up): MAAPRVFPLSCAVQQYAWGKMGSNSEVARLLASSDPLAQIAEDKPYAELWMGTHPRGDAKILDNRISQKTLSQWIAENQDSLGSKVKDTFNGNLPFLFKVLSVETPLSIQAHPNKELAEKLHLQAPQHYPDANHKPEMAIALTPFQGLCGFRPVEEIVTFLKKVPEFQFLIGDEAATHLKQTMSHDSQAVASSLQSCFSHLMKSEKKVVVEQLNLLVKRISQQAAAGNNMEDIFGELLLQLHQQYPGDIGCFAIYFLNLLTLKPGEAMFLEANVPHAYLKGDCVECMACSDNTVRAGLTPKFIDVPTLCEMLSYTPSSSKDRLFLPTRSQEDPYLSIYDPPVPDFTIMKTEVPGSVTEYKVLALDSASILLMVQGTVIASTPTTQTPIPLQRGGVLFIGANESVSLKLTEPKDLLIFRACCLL

Structure (SMILES) | inhibition
OCCn1c(CSc2nc3ccccc3n2CCO)nc2ccccc21 | 3%
CCn1c(C)cc(C=C2C(=O)c3ccccc3C2=O)c1C | 20.2%
COCCNC(=O)/C(C#N)=C/c1ccc(-c2ccc(OC)cc2[N+](=O)[O-])o1 | 42.2%
CC(C)OC(=O)c1cc(NC(=S)Nc2ccc([N+](=O)[O-])cc2)cc(C(=O)OC(C)C)c1 | 4%
O=C(Nc1ccc2oc(-c3ccc(F)cc3)nc2c1)c1ccccc1F | 1%
CC(C)N(C(=O)CSc1nnc(CNc2ccc(F)cc2)o1)C(C)C | 17%
CN(C)c1ccc(N=Cc2nc(-c3ccccc3)oc2O)cc1 | 31%
Cc1c(Br)c(=O)oc2c(Br)c(O)ccc12 | -8.7%
CC(=O)c1cc2cc(O)ccc2o1 | 1.7%
Cc1cccc(N2CCN(C(=S)Nc3ccc4nc(N5CCN(C)CC5)cc(C)c4c3)CC2C)c1 (configuration not stated) | 17.5%
Cc1ccc(C2C(C#N)=C(N)SC(N)=C2C#N)o1 | -7.3%
CN1CCN(c2ccc(Cl)cc2NC(=O)CCN2C(=O)c3ccccc3C2=O)CC1 | -10.2%
O=C(ONc1ccc(N=NC(=O)c2ccccc2O)cc1)c1ccccc1 | 22.9%
Cc1ccc2c(c1)c1c(n2CC(O)CNC(C)(C)C)CCCC1 (configuration not stated) | 27.9%
Cc1ccc(NC(=O)c2cc3ccccc3o2)cc1S(=O)(=O)N(C)C | 36.9%
O=C(c1cc(C(=O)c2ccco2)cc(C(=O)c2ccco2)c1)c1ccco1 | 6.2%
O=C(OCC(=O)N1CCCC1)c1ccccc1OCc1ccccc1 | 4.1%
CCN1CCN(C(c2cccs2)C(C)NC(=O)NC2CCCCC2)CC1 (configuration not stated) | 6%
CCOC(=O)c1ccc(NC(=O)CSc2nnc(CNc3ccc(OC)cc3)n2C)cc1 | 53.5% (active)
CN(Cc1ccccc1)c1ccc(S(=O)(=O)N2CCC(C(=O)O)CC2)cc1[N+](=O)[O-] | 10.6%
C/C(=C/C(=O)N1CCc2ccccc21)C(=O)O | 2.1%
O=C1CCCC2=C1C(c1ccccc1)CC(=O)N2c1ccc(F)cc1F (configuration not stated) | 5.4%

Structure (SMILES) | inhibition
CCOC(=O)C1(Cc2ccc(OC)cc2)CCN(C(=O)CN2CCN(CC)CC2)CC1 | 12.7%
CCCCCn1c(=O)[nH]c2c(c1=O)CCC2 | 4.7%
CCOc1ccc(C(=O)CC(Sc2ccc(C)cc2)C(=O)O)cc1 (configuration not stated) | -4%
OCCCNC(=S)Nc1ccc2nc(-c3ccccn3)c(-c3ccccn3)nc2c1 | 14.4%
Cc1ccc(Sc2nc3c(c(=O)[nH]c(=O)n3C)n2CCc2ccccc2)cc1 | 18.4%
Cc1ccc(S(=O)(=O)ON=C2CCN(S(=O)(=O)c3ccccc3)CC2)cc1 | -1%
CCCN1CCCc2cc(CN)ccc21 | 50.4% (active)
COc1ccccc1CC(=O)NCC(c1ccco1)N1CCCCC1 (configuration not stated) | 58.9% (active)
Cc1ccc2nc(-c3cccnc3)c(Nc3ccccc3C)n2c1 | 4.7%
CS(=O)(=O)c1ccc(C(=O)N2CCc3ccccc3C2)cc1 | -6.6%
Cc1ccc(N2C(=O)/C(=C\c3ccco3)SC2=S)cc1 | 39.7%
COc1cc(CN2CCC(C(=O)N3CCN(c4ccccc4F)CC3)CC2)ccc1O | 13.4%
CCN(CC)c1ccc(/C=N/N2CCN(Cc3cccc4ccccc34)CC2)c(O)c1 | 30.7%
CC(=O)N1CCc2cc(NC(=O)c3ccc(C)cc3)ccc21 | 3.7%
C=CCSc1nc(-c2ccc3c(c2)OCO3)cc(C(F)(F)F)c1C#N | 11.5%
Cc1[nH][nH]c(=O)c1C(c1c(C)[nH][nH]c1=O)c1cn(Cc2ccc(F)cc2)c2ccccc12 | 57.2% (active)
Cc1ccc(S(=O)(=O)N2CCN(CC(=O)NC3CCCc4ccccc43)CC2)cc1C (configuration not stated) | 13.8%
COc1cccc(C2=NOC(C(=O)NC3CCCCC3)C2)c1 (configuration not stated) | 53.2% (active)
COc1cc(NC(=O)Cn2cnc3ccccc3c2=O)c(OC)cc1Cl | 14.9%
O=C(N/N=C/c1ccc(-c2ccccc2[N+](=O)[O-])o1)[C@H]1C[C@@H]1c1ccccc1 | 63.4% (active)
Cc1ccc(/C=C(/C#N)C(=O)NC(=O)Oc2ccccc2)cc1 | 3.4%
O=C(Oc1ccc(Cl)c2cccnc12)N1CCOCC1 | 8.2%

Structure (SMILES) | inhibition
CC(=O)NC(c1cccs1)c1cc([N+](=O)[O-])c2cccnc2c1O (configuration not stated) | 43.2%
C/C(=C\C(=S)Nc1ccccc1)Nc1ccccc1 | -1.1%
CC1(C)CC(=O)C(C2c3ccccc3S(=O)(=O)c3ccccc32)C(=O)C1 | -5.8%
CC(Oc1ccccc1F)C(=O)NNC(=O)c1cc2ccccc2o1 (configuration not stated) | 2.5%
O=C(CNc1ccc2ccccc2c1)N/N=C/c1ccc([N+](=O)[O-])o1 | 46.2%
C=CCN1C(=O)c2cccc3c(Br)ccc(c23)C1=O | 4.2%
COc1ccc(C2Nc3ccccc3C(=O)N2NS(=O)(=O)c2ccc(C)cc2)cc1 (configuration not stated) | 5.5%
CCCCn1c(NS(=O)(=O)c2ccc(C)cc2)c(S(=O)(=O)c2ccccc2)c2nc3ccccc3nc21 | 54.9% (active)
COC(=O)C1=C(C)N(Cc2ccco2)C(=O)/C1=C\c1ccc([N+](=O)[O-])cc1 | -22%
CCn1c(COc2ccccc2)nnc1SCC(=O)Nc1cc(C)ccc1OC | 8.3%
c1ccc2c(NCCCN3CCOCC3)c3ccccc3nc2c1 | 8.7%
C/C(=N\NC(=O)CN(c1ccccc1Br)S(C)(=O)=O)c1cccs1 | -17.2%
CN1CCOc2cc(S(=O)(=O)Nc3ccc(F)cc3)ccc21 | 0.5%
COc1cc(C(Nc2ccccn2)c2ccc3ccc(C)nc3c2O)cc(OC)c1O (configuration not stated) | 62.2% (active)
CCCCOC(=O)c1cc(=O)[nH]c2ccccc12 | 6.8%
Cc1cc(N2CCN(C)CC2)nc2ccc(NC(=S)N3CCOCC3)cc12 | 23.9%
COc1cc(CC(C#N)(CO)c2nc3ccccc3[nH]2)ccc1OC(F)F (configuration not stated) | 16.3%
Cc1cc(C)nc(N/N=C/c2cc3c(cc2[N+](=O)[O-])OCO3)n1 | 1.3%
COc1ccc(N/C=C/C(=O)C(F)(F)F)cc1 | 14.6%
N#CC1=C(N)OC2=C(C(=O)CC(c3ccccc3)C2)C1c1ccoc1 (configuration not stated) | -1.4%
Oc1ccccc1CNc1cccc2cccnc12 | 45.3%
O=C(CSc1nc2ccccc2n1CC(=O)N1CCCC1)NCc1ccc2c(c1)OCO2 | -0.8%

Structure (SMILES) | inhibition
COC(=O)CN(C)C(=O)CC1C(=O)NCCN1CC(C)(C)C (configuration not stated) | 56.5% (active)
Cc1ccc(Nc2c([N+](=O)[O-])ccc3c2=NC2(CCCCC2)N=3)cc1 | 50.8% (active)
C=CCSc1nc2sc3c(c2c(=O)n1CC=C)CCc1ccccc1-3 | 33.5%
CC(=O)Nc1ccc(-c2nc(C)c(C(C)=O)n2O)cc1 | 22.6%
CC1=C/C(=N\OC(=O)/C=C/c2ccccc2)C(C)=CC1=O | 8.4%
CCCCc1c(C)nc2ccccc2c1SCCC#N | -31.5%
CC1CCc2c(C(=O)Oc3cccc(-n4cnnn4)c3)csc2C1 (configuration not stated) | 15.6%
O=C(CSc1nc(O)cc(=O)[nH]1)N1c2ccccc2Sc2ccccc21 | 7.8%
COc1cc(SC)ccc1C(=O)N1CCN(c2ccccc2)CC1 | 5.9%
O=c1[nH]c2ccccc2n2c(-c3ccccc3)nnc12 | 74.5% (active)
O=c1cc(Nc2ccc3c(c2)OCCO3)[nH]c(=O)n1-c1ccc(Br)cc1 | 57.5% (active)
COc1cc(C2CC(=O)N3CN(c4ccccc4C)CSC3=C2C#N)cc(OC)c1OC (configuration not stated) | 11.4%
Cc1ccc(C(=O)OCC(=O)Nc2ccccc2)cc1NC(=O)c1ccco1 | -0.6%
COc1cccc(C(=O)C2CCCN(C(=O)c3cccc(C#CC(C)(C)O)c3)C2)c1 (configuration not stated) | 13%
COc1ccccc1N=C(C)C1=C(O)CSC1=O | 54.1% (active)
COc1ccc(NC(=S)Nc2cccc(C(C)=O)c2)cc1OC | 50.5% (active)
Cc1ccc(OCC(=O)c2cc(C)c(C)cc2C)c([N+](=O)[O-])n1 | 4.2%
CCCCC(=O)NC1(C(F)(F)F)C(=O)N(Cc2ccco2)C(C)=C1C(=O)OC (configuration not stated) | 2.6%
CCN(CC)c1ccc(/C=N/N2C(=O)c3ccccc3C2=O)c(O)c1 | -18.7%
CN(C)c1ccc(C=Nc2ccc(N(C)C)cc2)cc1 | 59.2% (active)
O=C1/C(=C\c2ccc(-c3ccccc3[N+](=O)[O-])o2)C(c2ccccc2)=NN1c1ccccc1 | -2.3%
COc1ccc(CC2(CO)CCN(Cc3cccc(OC)c3OC)CC2)cc1 | 6.7%

Structure (SMILES) | inhibition
CCOC(=O)C1(CCc2ccccc2)CCN(Cc2ccc(OC)cc2)CC1 | 3.3%
COCCNCC1C(Oc2ccc(Cl)cc2)C(=O)N1c1ccccc1C (configuration not stated) | 50.7% (active)
C=CCn1c(N)c(C(=O)NCC2CCCO2)c2nc3ccccc3nc21 (configuration not stated) | 57% (active)
c1cncc(-c2cccnc2)c1 | -2.8%
CCOC(=O)C1CCN(C(=O)Nc2ccc3nccnc3c2)CC1 | 49.9%
CCN(CC)P(=O)(Nc1ccc(SC(F)F)cc1)c1ccc(N(C)C)cc1NC(=O)c1ccco1 (configuration not stated) | 35.4%
CN(C)c1ccc(C(=S)N2CCN(c3ccccc3)CC2)cc1 | 8.2%
CCOc1ccc(C(=O)NCC(=O)Nc2ccc(N3CCOCC3)cc2)cc1OCC | 3.6%
O=C(Nc1ccc(N2CCCCCC2)cc1)c1ccccc1Cl | 27.3%
COc1ccccc1/C=N/NC1=NCCCCC1 | 0.4%
CCOC(=O)C1CCN(C(=S)Nc2cc(C)ccc2C)CC1 | 7.3%
COc1cc([C@@H]2C[C@H]3CN(c4ccccc4)C(=O)[C@]34CCCN24)cc(OC)c1OC | 3.7%
c1csc(C2Nc3cccc4cccc(c34)N2)c1 | 11.7%
COc1ccc(NC(=O)C(c2cc3c(cc2[N+](=O)[O-])OCO3)N(C)C)cc1 (configuration not stated) | 55.6% (active)
C=CCSC1=N/C(=C\c2cc(OCC)c(OC(C)=O)c([N+](=O)[O-])c2)C(=O)S1 | 38.8%
CCOC(=O)CC(NS(=O)(=O)c1ccc(OC)c(C)c1)c1cccc([N+](=O)[O-])c1 (configuration not stated) | 12.1%
COc1ccc(C=Nc2cccc3ncccc23)cc1 | 63.3% (active)
CC(C)OCCCNc1ncc2c(n1)CC(c1ccccc1)CC2=O (configuration not stated) | 53.2% (active)
O=C1c2ccccc2C(=O)N1CCN1CCCCC1 | 2.7%
